Data on 31 compounds can be found in PubChem BioAssay (NCATS).

Records with an inconclusive call do not appear. Where a call stands in place of a potency, no number is given. The source made the active and inactive calls. Calls come from the whole dose curve; as a rule, active = well fitted inhibition curve with a large enough effect; inconclusive = small, poorly fitted or top-dose-only effect; inactive = flat fitted curve, though single readings scatter.
Potency is the fitted concentration of half-maximal effect.

Sequence of Lysine-specific demethylase 5B (Homo sapiens) (Q9UGL1 whole entry, looked up): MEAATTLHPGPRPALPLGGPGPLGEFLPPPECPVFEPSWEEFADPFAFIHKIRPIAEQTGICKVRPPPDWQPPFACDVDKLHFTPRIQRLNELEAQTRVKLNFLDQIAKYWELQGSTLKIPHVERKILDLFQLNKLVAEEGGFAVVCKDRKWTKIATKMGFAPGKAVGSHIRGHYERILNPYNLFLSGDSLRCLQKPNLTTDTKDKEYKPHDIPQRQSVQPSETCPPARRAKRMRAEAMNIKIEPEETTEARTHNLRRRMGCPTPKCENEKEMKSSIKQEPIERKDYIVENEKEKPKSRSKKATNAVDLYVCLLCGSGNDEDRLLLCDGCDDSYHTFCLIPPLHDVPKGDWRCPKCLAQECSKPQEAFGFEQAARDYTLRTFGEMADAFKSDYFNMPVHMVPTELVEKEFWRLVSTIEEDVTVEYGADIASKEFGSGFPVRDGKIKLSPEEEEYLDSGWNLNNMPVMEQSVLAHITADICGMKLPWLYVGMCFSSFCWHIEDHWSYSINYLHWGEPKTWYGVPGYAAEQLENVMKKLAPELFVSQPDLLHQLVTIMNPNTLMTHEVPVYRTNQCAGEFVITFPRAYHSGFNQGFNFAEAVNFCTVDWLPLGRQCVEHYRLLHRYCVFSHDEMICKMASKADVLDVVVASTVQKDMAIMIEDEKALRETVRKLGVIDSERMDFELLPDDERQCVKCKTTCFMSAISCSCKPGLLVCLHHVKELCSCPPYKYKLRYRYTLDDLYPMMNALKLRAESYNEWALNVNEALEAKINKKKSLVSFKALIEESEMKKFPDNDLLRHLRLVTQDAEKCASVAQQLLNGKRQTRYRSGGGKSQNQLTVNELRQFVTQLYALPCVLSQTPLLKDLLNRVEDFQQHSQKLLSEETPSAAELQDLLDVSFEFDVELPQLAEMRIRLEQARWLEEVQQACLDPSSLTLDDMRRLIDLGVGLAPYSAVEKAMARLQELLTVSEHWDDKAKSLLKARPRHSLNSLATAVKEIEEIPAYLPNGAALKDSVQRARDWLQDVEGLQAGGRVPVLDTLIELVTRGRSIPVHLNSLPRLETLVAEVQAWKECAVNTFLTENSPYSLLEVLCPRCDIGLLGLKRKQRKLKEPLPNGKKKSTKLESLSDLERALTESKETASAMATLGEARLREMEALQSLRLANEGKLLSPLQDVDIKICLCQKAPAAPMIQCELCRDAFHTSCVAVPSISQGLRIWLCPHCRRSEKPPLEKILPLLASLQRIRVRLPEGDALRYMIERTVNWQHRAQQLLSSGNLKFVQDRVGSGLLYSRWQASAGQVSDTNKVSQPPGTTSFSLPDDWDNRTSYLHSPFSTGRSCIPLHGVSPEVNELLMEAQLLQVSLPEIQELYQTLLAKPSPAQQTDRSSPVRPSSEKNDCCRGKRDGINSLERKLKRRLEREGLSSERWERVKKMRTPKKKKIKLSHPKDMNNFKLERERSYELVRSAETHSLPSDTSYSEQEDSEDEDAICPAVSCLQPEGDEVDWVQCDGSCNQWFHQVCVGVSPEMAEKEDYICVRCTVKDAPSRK

The target of this test is Lysine-specific demethylase 5B (Homo sapiens) (UniProt Q9UGL1). Nature of the test: Optimization screen for KDM5B Histone Demethylases FDH coupled qHTS against the LOPAC library (AID 1347166). The following applies: KDM5B demethylation, FDH-coupled NADH fluorescence (FDH is formaldehyde dehydrogenase); series mostly up to 57.5 µM. The method, boiled down:
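KDM5BDeltaAP (200nM final) in 50mM HEPES pH 7.5, 0.01% Tween-20 was preincubated with compound for 10 min at room temperature. A substrate mix of 12.5uM H3K4Me3, 25uM a-ketoglutarate, ascorbate, Fe2+, NAD+ and formaldehyde dehydrogenase was then added. NADH fluorescence (340/450 nm) was read initially and after 30 min.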
Background: In qHTS, concentration-response curves come from the screen itself.
In the case of `NCCc1ccc(S(=O)(=O)F)cc1`, the Potency result is “inactive”. `CCCn1c(C)c(C(=O)c2ccc3ccccc3c2)c2ccccc21`: the Potency result is “inactive”. The value for `C=CCN(C1=NCCN1)c1c(Cl)cccc1Cl` was “inactive”; that for `CCCN(CCC)[C@H]1CCc2c(F)ccc(O)c2C1` was “inactive”; that for `COc1ccc2[nH]c3c(c2c1)CCNC3` was “inactive”. The value for `O=C1CC[C@@]2(O)C3Cc4ccc(O)c5c4C2(CCN3CC2CC2)[C@H]1O5` (stereo partly specified) was “inactive”. The value for `CN1CC[C@@]2(C)c3cc(O)ccc3N(C)C12` (stereo partly specified) was 2510 nM (active); that for `CCCN1CC[C@@H]2c3cc(O)ccc3CC[C@@H]21` was “inactive”. Regarding `CCn1cnc2c(Nc3cccc(Cl)c3)nc(N[C@@H]3CCCC[C@@H]3N)nc21`, the Potency entry is “inactive”. To `c1ccc2cc(CC3=NCCN3)ccc2c1` belongs “inactive”; to `CC(N)c1cccc(Cl)c1Cl` (stereo unspecified), “inactive”; to `CC(C)(O)[C@@H]1C2OC(=O)[C@@H]1[C@]1(O)C[C@H]3O[C@]34C(=O)O[C@H]2[C@]14C` (tested in a mixture with another compound), “inactive”.

As for `C=CCN1CCC23c4c5ccc(O)c4O[C@H]2C(=O)CC[C@@]3(O)C1C5` (stereo partly specified), the Potency result was “inactive”. To `CC(C)NP(=O)(NC(C)C)OP(=O)(NC(C)C)NC(C)C` belongs “inactive”; to `NC(=O)c1ccc(OCC(O)CN2CC=C(c3ccc(F)cc3)CC2)cc1` (stereo unspecified), “inactive”; to `NCCCP(=O)(O)O`, “inactive”.

For the compound `COc1ccc2c(c1)C13CCCCC1C(C2)N(C)CC3` (stereo unspecified), the Potency result was “inactive”. With `Ic1ccccc1CNC1C2CCN(CC2)C1C(c1ccccc1)c1ccccc1` (stereo unspecified), the Potency entry was “inactive”. The value for `Cc1o[nH]c(=O)c1CC(N)C(=O)O` (stereo unspecified) was “inactive”; that for `N[C@@H](Cn1ccc(=O)[nH]c1=O)C(=O)O` was “inactive”; that for `NC(=O)c1cc(N2CC2)c([N+](=O)[O-])cc1[N+](=O)[O-]` was “inactive”. The value for `OC1CCCCC1N1CCC(c2ccccc2)CC1` (stereo unspecified) was “inactive”.

In the case of `C[C@@H]1O[C@@H](O[C@H]2C[C@@H](O)[C@]3(CO)[C@@H]4C(CC[C@]3(O)C2)[C@@]2(O)CC[C@H]([C@@H]3COC(=O)C3)[C@@]2(C)C[C@H]4O)[C@H](O)[C@H](O)[C@H]1O` (stereo partly specified), the Potency entry was “inactive”. As for `COc1ccc(CNC(=O)/C=C/c2ccc3[nH]cc(CCN(C)C)c3c2)cc1`, the Potency entry was “inactive”. To `C#CCN[C@H](C)Cc1ccccc1` belongs “inactive”; to `NC(CCCCCP(=O)(O)O)C(=O)O` (stereo unspecified), “inactive”. With `COc1ccc2c(c1)/C(=C/c1cnc[nH]1)C(=O)N2`, the Potency entry is “inactive”. The value for `N#CCCN` was “inactive”; that for `C[Se]C[C@H](N)C(=O)O` was “inactive”; that for `Clc1cc(I)cc(Cl)c1NC1=NCCN1` was “inactive”. The value for `COc1ccc2c(c1)c(CCN1CCOCC1)c(C)n2C(=O)c1cccc(Cl)c1Cl` was “inactive”.
